From PubChem BioAssay
Activity calls are given as the source filed them.

What was measured:
[1] = target: Albumin (Bos taurus) (UniProt P02769); test: compounds binding labelled BSA control protein – biochemical, small-molecule microarray, Alexa647 label, 635/667 nm fluorescence, artefact control for SMM control protein annotation, profiling panel (AID 1118); details: BSA-A647 binding, fluorescence 635 nm, higher = more signal;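 further: score merges 667 nm emission intensity and signal-to-noise per printed compound spot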
Sequence of Albumin (Bos taurus) (P02769 whole entry, looked up): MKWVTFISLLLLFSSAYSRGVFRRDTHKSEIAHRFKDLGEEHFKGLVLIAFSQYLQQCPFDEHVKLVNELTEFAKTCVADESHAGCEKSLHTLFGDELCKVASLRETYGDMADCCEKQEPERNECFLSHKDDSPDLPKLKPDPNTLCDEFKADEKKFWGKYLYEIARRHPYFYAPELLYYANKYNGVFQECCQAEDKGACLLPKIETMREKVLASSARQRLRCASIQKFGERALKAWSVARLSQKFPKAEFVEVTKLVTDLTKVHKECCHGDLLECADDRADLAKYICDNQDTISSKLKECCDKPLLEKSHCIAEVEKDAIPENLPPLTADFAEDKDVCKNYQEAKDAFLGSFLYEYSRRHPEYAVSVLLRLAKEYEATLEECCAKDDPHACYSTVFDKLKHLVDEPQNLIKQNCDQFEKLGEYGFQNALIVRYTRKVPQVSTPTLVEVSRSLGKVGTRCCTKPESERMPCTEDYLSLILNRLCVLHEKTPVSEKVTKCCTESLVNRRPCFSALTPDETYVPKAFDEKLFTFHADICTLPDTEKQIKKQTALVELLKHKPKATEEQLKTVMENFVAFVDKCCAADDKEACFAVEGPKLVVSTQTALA

[2] = probe aXIP binding to arrayed compounds – biochemical, NeuroSMM set, 635/667 nm fluorescence, primary screen (AID 1119); details: small-molecule microarray, higher = more signal, called active from +8 up or from −8 down;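 further: probe is the protein aXip251-270 applied at 1 µg/mL to compound-printed slides; binding of probe to printed compounds measured as 667 nm fluorescence plus signal to noise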
[3] = probe aNOTCH3 binding on compound microarray – biochemical, small-molecule microarray, 635/667 nm fluorescence, primary screen (AID 1120); details: higher = more signal;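 further: probe is a biotin-tagged antibody raised against NOTCH3 rather than NOTCH3 protein; score merges spot fluorescence near 667 nm with spot signal to noise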
[4] = probe aNOTCH2 binding on compound microarray – biochemical, small-molecule microarray, 635/667 nm fluorescence, primary screen (AID 1121); details: higher = more signal;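 further: score merges feature fluorescence read at 667 nm with its signal to noise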
[5] = target: Carbonic anhydrase 2 (Homo sapiens) (UniProt P00918); test: compounds binding carbonic anhydrase 2 – biochemical, small-molecule microarray, Alexa647-labelled CAII, profiling panel (AID 1122); details: CAII-A647 binding fluorescence, higher = more signal
[6] = COS7 lysate on small-molecule microarray, probe aHis, 635 nm (AID 1123); details: COS7 cell lysate, fluorescence, higher = more signal;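 further: z-score combines 667nm fluorescence intensity with signal-to-noise per printed compound spot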
[7] = probe aLAP1 signal on lysate-treated microarray – cell lysate, small-molecule microarray, COS7 lysate, primary screen (AID 1124); details: probe aLAP1, fluorescence, higher = more signal;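 further: lysate comes from COS7 cells expressing LAP1 and is applied at 0.3 µg/mL; score merges spot fluorescence near 667 nm with signal-to-noise over triplicate slides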
[8] = tested on: Sam68 (KHDRBS1); test: compounds binding KHDRBS1 protein – biochemical, small-molecule microarray, 635 nm fluorescence, primary screen (AID 1125); details: higher = more signal;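 further: score merges 667 nm channel intensity with signal to noise over triplicate slides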
[9] = tested on: Chordin-like protein 2 (CHRDL2); test: compounds binding chordin-like 2 – biochemical, small-molecule microarray, 635 nm fluorescence, primary screen (AID 1126); details: fluorescence 635 nm, higher = more signal;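 further: printed compound slides probed with Chrdl2 protein at 4 µg/mL for 1 h at 4 C; score merges 667 nm emission intensity with signal to noise over three replicate slides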
[10] = target: Concanavalin-A (Canavalia ensiformis) (UniProt P02866); test: compounds binding concanavalin A lectin – biochemical, small-molecule microarray, Alexa647 label, 635 nm, artefact control for SMM control protein annotation, primary screen (AID 1127); details: ConA-A647 binding fluorescence, higher = more signal;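 further: z combines 667 nm emission intensity with signal-to-noise across three replicate slides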
Sequence of Concanavalin-A (Canavalia ensiformis) (P02866 whole entry, looked up): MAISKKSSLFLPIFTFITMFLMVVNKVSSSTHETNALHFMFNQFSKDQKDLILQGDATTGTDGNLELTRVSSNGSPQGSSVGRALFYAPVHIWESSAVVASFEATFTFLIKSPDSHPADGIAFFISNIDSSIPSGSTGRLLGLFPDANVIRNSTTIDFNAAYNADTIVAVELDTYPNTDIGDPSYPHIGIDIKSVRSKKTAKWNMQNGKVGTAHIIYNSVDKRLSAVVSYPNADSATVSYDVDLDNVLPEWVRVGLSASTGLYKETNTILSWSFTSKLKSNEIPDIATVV

[11] = compounds binding Alexa647 anti-His antibody – biochemical, small-molecule microarray, 635 nm fluorescence, artefact control for SMM control protein annotation, primary screen (AID 1128); details: higher = more signal;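 further: score merges feature fluorescence with signal-to-noise for each printed compound spot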
[12] = tested on: Human papillomavirus type 1a E7 protein (residues 1-88); test: HPV1a E7 small-molecule binders, primary screen, biochemical, small-molecule microarray, residues 1-88, 635 nm (AID 1129); details: small-molecule microarray binding, fluorescence 635 nm; higher = more signal
[13] = target: Focal adhesion kinase 1 (Homo sapiens) (UniProt Q05397); test: PTK2 protein binding on printed compound slides – biochemical, small-molecule microarray, 635/667 nm fluorescence, BSA, DTT, primary screen (AID 1130); details: 635 nm fluorescence, higher = more signal;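 further: composite of spot emission at 667 nm and signal to noise over triplicate slides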
Sequence of Focal adhesion kinase 1 (Homo sapiens) (Q05397 whole entry, looked up): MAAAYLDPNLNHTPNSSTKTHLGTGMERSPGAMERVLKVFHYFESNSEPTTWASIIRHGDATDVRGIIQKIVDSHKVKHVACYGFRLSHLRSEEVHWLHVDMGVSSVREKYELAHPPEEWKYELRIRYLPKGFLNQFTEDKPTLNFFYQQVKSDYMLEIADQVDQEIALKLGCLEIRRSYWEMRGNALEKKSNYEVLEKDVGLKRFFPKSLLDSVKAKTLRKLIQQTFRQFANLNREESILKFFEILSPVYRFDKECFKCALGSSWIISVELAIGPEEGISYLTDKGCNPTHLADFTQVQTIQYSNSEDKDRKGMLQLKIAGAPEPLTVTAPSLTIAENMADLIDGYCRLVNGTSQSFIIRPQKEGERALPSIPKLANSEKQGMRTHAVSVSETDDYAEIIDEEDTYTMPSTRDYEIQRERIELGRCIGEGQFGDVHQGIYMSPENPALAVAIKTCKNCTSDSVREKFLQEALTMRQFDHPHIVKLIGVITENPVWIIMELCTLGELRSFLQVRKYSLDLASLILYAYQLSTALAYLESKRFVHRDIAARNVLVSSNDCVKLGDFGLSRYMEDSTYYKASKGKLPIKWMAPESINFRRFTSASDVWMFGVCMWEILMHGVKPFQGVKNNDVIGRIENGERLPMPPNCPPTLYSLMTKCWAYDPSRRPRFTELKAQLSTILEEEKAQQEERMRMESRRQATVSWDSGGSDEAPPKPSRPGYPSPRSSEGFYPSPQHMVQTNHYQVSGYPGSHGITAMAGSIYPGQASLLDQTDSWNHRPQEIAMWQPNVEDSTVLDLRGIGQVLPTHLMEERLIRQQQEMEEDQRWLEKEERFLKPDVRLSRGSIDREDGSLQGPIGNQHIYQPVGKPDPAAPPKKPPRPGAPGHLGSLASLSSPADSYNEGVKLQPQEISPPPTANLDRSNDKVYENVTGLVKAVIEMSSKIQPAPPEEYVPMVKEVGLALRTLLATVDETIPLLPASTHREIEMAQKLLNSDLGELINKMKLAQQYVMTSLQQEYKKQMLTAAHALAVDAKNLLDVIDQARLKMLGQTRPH

[14] = tested on: Fibrinogen (Alexa647-labelled); test: Alexa647-fibrinogen binding to printed small molecules – biochemical, small-molecule microarray, 635/667 nm fluorescence, artefact control for SMM control-protein annotation, profiling panel (AID 1131); details: fibrinogen-A647 binding fluorescence, higher = more signal;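 further: z-score merges 667 nm fluorescence with per-spot signal-to-noise over triplicate slides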
[15] = target: Follistatin (Homo sapiens) (UniProt P19883); test: FST protein binding to printed compounds – biochemical, small-molecule microarray, 635/667 nm fluorescence, primary screen (AID 1132); details: 635 nm fluorescence, higher = more signal
Sequence of Follistatin (Homo sapiens) (P19883 whole entry, looked up): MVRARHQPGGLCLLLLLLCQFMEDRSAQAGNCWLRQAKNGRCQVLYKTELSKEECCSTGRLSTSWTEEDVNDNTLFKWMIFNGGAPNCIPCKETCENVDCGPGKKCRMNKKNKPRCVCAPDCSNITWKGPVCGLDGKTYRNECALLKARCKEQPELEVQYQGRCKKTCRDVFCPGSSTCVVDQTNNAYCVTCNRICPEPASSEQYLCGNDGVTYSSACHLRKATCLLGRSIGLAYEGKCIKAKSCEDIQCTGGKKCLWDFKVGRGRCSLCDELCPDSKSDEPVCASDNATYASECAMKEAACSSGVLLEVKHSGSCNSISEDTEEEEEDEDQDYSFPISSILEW

[16] = target: Fibroblast growth factor 2 (Homo sapiens) (UniProt P09038); test: basic fibroblast growth factor binding to printed compounds – biochemical, small-molecule microarray, 635/667 nm fluorescence, primary screen (AID 1133); details: FGF2, fluorescence 635/667, higher = more signal
Sequence of Fibroblast growth factor 2 (Homo sapiens) (P09038 whole entry, looked up): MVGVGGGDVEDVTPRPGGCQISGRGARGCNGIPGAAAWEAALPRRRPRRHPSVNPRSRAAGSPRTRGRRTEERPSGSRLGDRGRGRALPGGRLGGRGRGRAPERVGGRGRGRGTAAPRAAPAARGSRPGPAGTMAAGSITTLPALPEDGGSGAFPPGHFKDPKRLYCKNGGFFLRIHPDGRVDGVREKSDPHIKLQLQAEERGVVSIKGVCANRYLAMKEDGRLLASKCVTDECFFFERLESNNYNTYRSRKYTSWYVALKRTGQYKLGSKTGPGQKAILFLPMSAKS

[17] = JC-1 mitochondrial potential readout, lung cancer cells – cell-based, A549, JC-1 fluorescence, basal, 24 h, 100 nL, profiling panel (AID 1138); details: higher = more signal;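 further: A549 lung adenocarcinoma cells under basal conditions with no added stimulus; test concentration not given here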
[18] = tested on: Lefty1; test: Lefty1 protein binding to printed compounds – biochemical, small-molecule microarray, 635/667 nm fluorescence, primary screen (AID 1139); details: fluorescence 635/667, higher = more signal
[19] = tested on: wheat germ agglutinin (Triticum aestivum), Alexa647-labelled; test: Alexa647-WGA lectin binding to printed small molecules – biochemical, small-molecule microarray, 635/667 nm fluorescence, artefact control for SMM control-protein annotation, profiling panel (AID 1140); details: WGA-A647 binding, 635 nm fluorescence, higher = more signal;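 further: score merges 667 nm feature emission with signal to noise over triplicate slides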
[20] = target: Luciferin 4-monooxygenase (Photinus pyralis) (UniProt P08659); test: inhibition of purified Photinus pyralis luciferase – biochemical, luminescence, purified enzyme, 2006 set, primary screen (AID 1141); details: purified firefly luciferase, SteadyGlo luminescence, 30 min; higher = more signal, called active from +8 up or from −8 down;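 further: cell-free assay with purified firefly luciferase at 100 ng per well in PBS; test concentration not given here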
Sequence of Luciferin 4-monooxygenase (Photinus pyralis) (P08659 whole entry, looked up): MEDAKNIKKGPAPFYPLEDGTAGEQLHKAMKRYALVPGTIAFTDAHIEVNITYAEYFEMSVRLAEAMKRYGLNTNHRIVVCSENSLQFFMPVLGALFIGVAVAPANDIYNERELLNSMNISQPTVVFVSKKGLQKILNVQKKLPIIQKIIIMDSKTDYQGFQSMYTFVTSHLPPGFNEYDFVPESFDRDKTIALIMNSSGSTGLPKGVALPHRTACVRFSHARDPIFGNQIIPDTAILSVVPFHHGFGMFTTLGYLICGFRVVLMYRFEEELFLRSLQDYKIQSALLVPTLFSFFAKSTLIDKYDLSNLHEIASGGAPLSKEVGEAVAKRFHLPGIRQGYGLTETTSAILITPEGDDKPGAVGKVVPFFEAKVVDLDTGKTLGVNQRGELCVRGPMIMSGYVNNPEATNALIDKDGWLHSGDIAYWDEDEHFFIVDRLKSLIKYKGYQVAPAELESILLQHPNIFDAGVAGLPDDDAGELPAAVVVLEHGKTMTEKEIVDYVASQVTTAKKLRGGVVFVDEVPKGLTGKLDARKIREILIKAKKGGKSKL

| SMILES | composite z-score [1] | composite Z-score [2] | composite z-score [3] | composite z-score [4] | composite z-score [5] | composite z-score [6] | composite z-score [7] | composite z-score [8] | composite z-score [9] | composite z-score [10] | composite z-score [11] | composite z-score [12] | composite z-score [13] | composite z-score [14] | composite z-score [15] | composite z-score [16] | z-score [17] | composite z-score [18] | composite z-score [19] | z-score [20] |
| --- | --- | --- | --- | --- | --- | --- | --- | --- | --- | --- | --- | --- | --- | --- | --- | --- | --- | --- | --- | --- |
| COC(=O)[C@@]1(Cc2ccc(F)cc2)[C@H]2c3cc(C(=O)N4CCCC4)n(CCc4ccc(OC)c(Br)c4)c3C[C@H]2CN1C(=O)c1ccccc1 | 0.843 | -0.61 (inactive) | 0.591 | 0.323 | 0.599 | 3.26 | 0.987 | 1.33 | -1.39 | 1.15 | 2.45 | 1.22 | 1.32 | 0.831 | 1.08 | -0.705 | -1.58 | 0.265 | 1.38 | -0.0863 (inactive) |
| COC(=O)C(CC#Cc1ccc2c(c1)[C@]1(C(=O)N2)[C@H](C(=O)N2CCCCCCC2)[C@H]2C(=O)O[C@H](c3ccccc3)[C@H](c3ccccc3)N2[C@@H]1c1ccccc1OCCO)C(=O)OC | 0.678 | 10.6 (active) | 2.26 | 1.16 | 1.08 | 5.41 | 1.58 | 1.32 | 1.68 | 0.916 | 3 | 1.35 | 4.24 | 0.654 | 1.56 | 0.197 | -1.08 | 1.89 | 1.73 | -0.525 (inactive) |
| C=CCN1C(=O)[C@@]2(O[C@@H](CCO)[C@H]([Si](C)(C)c3ccc(OC)cc3)[C@H]2C)c2cc(NC(C)=O)ccc21 | -0.0164 | 0.347 (inactive) | 0.307 | -0.044 | 0.366 | 2.57 | 0.423 | 1.33 | 0.835 | 0.915 | 1.48 | 1.21 | 0.0016 | 0.818 | 1.34 | 1.45 | 0.921 | 1.22 | 0.948 | -0.301 (inactive) |
| COc1ccc([Si](C)(C)[C@@H]2[C@@H](CCO)O[C@]3(C(=O)N(Cc4ccccc4)c4ccc(N(C=O)c5ccccc5)cc43)[C@H]2C)cc1 | 0.624 | 1.04 (inactive) | -0.159 | -0.0682 | 0.497 | 0.937 | 0.719 | 0.601 | -0.15 | 0.762 | 1.24 | 0.0244 | -0.205 | 0.181 | 1.08 | 0.614 | -0.276 | 0.497 | 0.467 | -0.301 (inactive) |
| COc1ccc(C#Cc2ccc3c(c2)[C@]2(C(=O)N3)[C@H](C(=O)N3CCc4cc(OC)c(OC)cc4C3)[C@H]3C(=O)O[C@H](c4ccccc4)[C@H](c4ccccc4)N3[C@@H]2c2ccc(OCCO)cc2)cc1 | -0.0155 | 0.289 (inactive) | 0.0762 | -0.0859 | 0.136 | 1.19 | 0.351 | 1.24 | 0.523 | 1.07 | 0.441 | 1.2 | 1.1 | 0.821 | 1.21 | 1.24 | -1.09 | 0.941 | 1.17 | -0.297 (inactive) |
| Cc1ccc(S[C@]2(C(=O)NCC(C)C)CC(=O)N(Cc3ccccc3)[C@@H]2c2ccc(CO)cc2)cc1 | 0.397 | 0.941 (inactive) | -0.406 | 0.0196 | 0.748 | 1.78 | 0.984 | -0.0273 | -2.02 | -1.1 | -0.549 | -0.467 | -0.0956 | -1.2 | -0.795 | -0.42 | -0.254 | -1.4 | -0.282 | -0.766 (inactive) |
| C=CC[C@]1(C(=O)NCCN2CCOCC2)N=C(c2ccc(OCCCO)cc2)O[C@H]1c1ccccc1N=[N+]=[N-] | 0.927 | 0.581 (inactive) | 0.0303 | -0.0359 | 0.691 | 1.55 | 0.811 | 1.24 | 0.663 | 0.563 | 1.5 | 1.16 | 0.0147 | 0.772 | 1.32 | 0.931 | 0.98 | -0.367 | 0.455 | -8.62 (active) |
| O=C1OCCC/C=C\[C@H]2OC34C=CCN(Cn5nnc6ccccc65)C(=O)[C@H]3N(CCCO)C(=O)[C@@H]4C12 (stereo not given in full) | -1.38 | -0.774 (inactive) | -0.306 | -0.112 | 0.896 | 1.82 | 0.888 | 0.301 | -2.21 | -0.946 | 3.1 | -0.162 | -0.0245 | -1.94 | -0.99 | -1.06 | -0.275 | -0.517 | -0.107 | 0.656 (inactive) |
| COCCn1c(C(=O)N2CCCC2)cc2c1C[C@H]1CN(C(=O)c3ccccc3)[C@@](Cc3ccc(OC)cc3)(C(=O)OC)[C@@H]21 | 1.11 | 0.433 (inactive) | 0.512 | 0.384 | 0.868 | 2.11 | 1.11 | 0.424 | -0.975 | 1.05 | 2.34 | 1.02 | 1.89 | 0.632 | 0.417 | -0.552 | 0.766 | -0.0277 | 1.06 | 0.438 (inactive) |
| O=C1O[C@@H](c2ccccc2)[C@@H](c2ccccc2)N2[C@@H](c3ccc(O)cc3)[C@]3(C(=O)Nc4ccccc43)[C@@H](C(=O)NC[C@H](O)c3ccccc3)[C@H]12 | 0.726 | 0.0895 (inactive) | -0.242 | -0.0885 | 0.699 | 1.66 | -0.238 | 0.607 | 0.458 | 0.442 | 2.07 | -0.366 | 0.0943 | -0.406 | 1.02 | 0.797 | 0.411 | 0.266 | 0.0576 | 0.807 (inactive) |
